High-throughput results: PubChem BioAssay, National Center for Advancing Translational Sciences (NCATS)
This is a sample that favours compounds with a hit; in the whole collection about 7.4% have one here.
ELG1 genotox: qHTS screen for small molecules that induce genotoxicity in human embryonic kidney (HEK293T) cells expressing luciferase-tagged ELG1 | Potency, µM (highest dose often 46 µM), for inactives: at the top dose activity change, positive = activation, actives largely listed as activators | HEK293T ELG1-luciferase reporter, luminescence, 16 h | AID 504466, 2011 | actives 1.3% (n = 330,000); also: % of control where 0% means no effect; nearly all actives have a fitted effect of over 60% in size
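DMSO vehicle served as control against compound-treated ELG1-luciferase HEK293T cells; exposure lasted 16 hr at 37 °C and 5% CO2, followed by ONE-Glo luminescence detection after 30 min.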
Rab9 promoter act: qHTS Assay for Rab9 Promoter Activators; Huh7 Rab9 promoter-luciferase reporter, luminescence, 24 h; Potency, µM (series often up to 9.22 µM), inactives show at the highest dose activation, negative = inhibition, hits mostly activators; actives 2.8% (n = 320,000); AID 485297, 2010; also: % of control where 0% means no effect; nearly all actives have a fitted effect of over 60% in size
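Cells were plated at 1500 per well in reduced-serum medium with 10% FBS and left 2 h. Compound in DMSO was then added for 24 h at 37 °C. Reporter signal was read by luminescence after 10 min with luciferase detection reagent.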
SMN2 splice enh: qHTS Assay for Enhancers of SMN2 Splice Variant Expression. HEK293 SMN2-luciferase splicing reporter, luminescence, 30-36 h. Potency, µM (doses to about 46.1 µM), without a hit: at the highest dose activity change, positive = activation, most hits filed as activators. actives 2.8% (n = 210,000); also: % of control where 0% means no effect; nearly all actives have a fitted effect of over 55% in size
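qHTS luciferase splicing reporter: luminescence rises when SMN2 exon 7 is included in transfected HEK293 cells. Compound exposure lasted 30-36 h at 37C, with 4.5 mM final sodium butyrate as control, followed by a ONE-Glo read.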
NPC1 promoter act: qHTS Assay for NPC1 Promoter Activators | Huh7 NPC1 promoter luciferase reporter, 24 h | Potency, µM (titrated, usually from 9.22 µM), without a hit: at the top dose activation, hits mostly activators | actives 2.4% (n = 320,000) | AID 485313, 2010; also: % of control where 0% means no effect; nearly all actives have a fitted effect of over 60% in size
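Cells: Huh7 expressing luciferase under the NPC1 promoter, 1500/well. Seeded 2 h, compound added, incubated 24 h at 37 °C. Luciferase reagent, 10 min ambient, then luminescence.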
FLuc counter: qHTS profiling assay for firefly luciferase inhibitor/activator using purifed enzyme and Km concentrations of substrates (counterscreen for miR-21 project). actives 6.9% (n = 360,000). Luciferin 4-monooxygenase (Photinus pyralis), P08659. purified FLuc, Km substrates, luminescence inhibition. Potency, µM (highest dose often 57.5 µM), inactives show at the highest dose activity change, negative = inhibition, hits mostly inhibitors;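 also: plate controls were vehicle for no effect and reference inhibitor for full effect; nearly all actives have a fitted effect of over 55% in size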
Target sequence (P08659 whole entry, looked up): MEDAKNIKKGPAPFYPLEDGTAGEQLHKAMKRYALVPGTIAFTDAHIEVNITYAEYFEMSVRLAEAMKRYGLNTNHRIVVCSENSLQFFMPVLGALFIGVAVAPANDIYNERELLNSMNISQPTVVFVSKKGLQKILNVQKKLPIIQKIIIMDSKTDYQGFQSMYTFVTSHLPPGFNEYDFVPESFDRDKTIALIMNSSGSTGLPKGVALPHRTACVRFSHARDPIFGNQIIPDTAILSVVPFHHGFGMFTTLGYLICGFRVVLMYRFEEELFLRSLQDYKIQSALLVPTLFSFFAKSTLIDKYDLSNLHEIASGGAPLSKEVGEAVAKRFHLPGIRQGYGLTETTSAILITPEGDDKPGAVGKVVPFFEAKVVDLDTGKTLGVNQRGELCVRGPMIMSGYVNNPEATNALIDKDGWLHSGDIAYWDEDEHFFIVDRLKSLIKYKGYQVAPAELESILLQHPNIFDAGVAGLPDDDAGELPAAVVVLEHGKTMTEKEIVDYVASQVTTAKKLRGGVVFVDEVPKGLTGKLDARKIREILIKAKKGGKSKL
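Biochemical qHTS of compounds, final roughly 60 µM downward over six points, against 10 nM purified firefly luciferase using Km concentrations of substrates (10 uM D-luciferin, 10 uM ATP) in Tris acetate pH 7.5 buffer; luminescence output.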
Luc counter: Counterscreen for Luciferase (Kinase-Glo TM) Inhibition; Potency, µM (series often up to 38.3 µM), without a hit: top-dose activity change, negative = inhibition, actives largely listed as inhibitors; Luciferin 4-monooxygenase (Photuris pensylvanica), Q27757; Kinase-Glo luciferase, ATP luminescence, 8 min; AID 1379, 2008; actives 0.28% (n = 200,000); also: % is scaled to controls: 0 for no effect and ±100 for the full control effect; nearly all actives have a fitted effect of over 60% in size
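Inhibition of Kinase-Glo luciferase light generation was assessed at 10 uM ATP in pH 7.2 imidazole buffer, with luminescence measured after eight minutes at ambient temperature.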
Starred values were filed as active, the others as inactive; u = inconclusive; x = not tested or not shown; [ ] = another dose, or the depositor's remark. Calls follow the shape of the dose curve; as a rule, active = well fitted curve in the direction sought with a large enough effect; inconclusive = small, poorly fitted or top-dose-only effect, or another doubt; inactive = no such curve, though single readings can be large; an effect the other way counts as inactive or inconclusive. Potency is read from the fitted curve at half-maximal effect.

SMILES	ELG1 genotox	Rab9 promoter act	SMN2 splice enh	NPC1 promoter act	FLuc counter	Luc counter
COc1cc(OC)cc(C(=O)OCC(=O)Nc2ccc3[nH]c(=O)[nH]c3c2)c1	1.1%	2.7%	x	2.6%	5.9%	x
COC(=O)[C@@H]1C[C@@H]2CC[C@@H](O)C[C@@H]2N1Cc1ccc(C)s1	x	x	-3.0%	x	x	1.9%
Cc1nc2ccc(NC(=O)c3sccc3C)cc2s1	u	2.24µM*	11.2µM*	1.78µM*	7.57µM*	-19.1%
COc1cc2oc(=O)cc(-c3ccc(-c4sccc4C=O)cc3)c2c(OC)c1OC	x	x	x	x	x	-0.2%[39.9 µM]
CCn1nc(C)c(CNC(=O)Nc2ccc3c(c2)OCO3)c1C	u	u	u	u	23.9µM*	-2.7%
Cc1nc2c(s1)sc1ccccc12	13.2%	6.6%	-6.3%	12.4%	23.9µM*	0.1%
Cc1ccn2c(Nc3ccc4c(c3)OCCO4)c(-c3ccc(Cl)s3)nc2c1	x	x	20.7%	x	6.01µM*	x
Oc1ccc2ccccc2c1C=Nc1ccccc1Br	-0.4%	2.1%	x	-3.6%	10.7µM*	x
Cc1ccc(C(=O)Nc2ccc3c(c2)OCCO3)cc1	0.58µM*	0.316µM*	x	0.282µM*	0.426µM*	x
COc1ccc2c(c1)cc1c(=O)n(CC(=O)NCCCc3ccccc3)nc(C)n12	x	x	3.4%	x	0.1%	x
Cc1ccccc1C(=O)NC1(C(F)(F)F)N=C(c2ccccc2)N(Cc2ccccc2)C1=O (stereo not given)	x	x	-2.8%	x	-9.6%	x
COc1ccc(CNC(=O)c2cc3sccc3n2C)cc1	x	x	-25.7%	x	-16.4%	x
CN(C)c1ccc(/C=C/c2nnnn2-c2ccccc2)cc1	u	1.58µM*	15.8µM*	2µM*	8.49µM*	-4.6%
COc1ccc(C(=O)Nc2cc3c4c(c2)C(C)C(=O)N4CCC3)cc1 (stereo not given)	u	19.6%	x	9.9%	12µM*	x
Cc1ccc(-n2nc(C)c3c(C(=O)Nc4ccc(Br)c(C)c4)cc(C)nc32)cc1	x	x	x	x	2.8%	x
Cc1cccc(/C=C2\CCC(C3CCCC3)C2=O)c1 (stereo not given)	u	21.4%	-5.7%	24.4%	4.78µM*	0.8%
C/C(=N/NC(=O)c1cc2ccccc2cc1O)C1C(=O)c2ccccc2C1=O	u	u	u	21.7%	16.9µM*	-6.2%
OCCCNc1c2c(nc3cc(-c4ccc(Cl)cc4)nn13)CCC2	4.9%	-0.4%	x	-0.2%	12µM*	-0.9%
Cc1cc(C)c(C)c(OCC(=O)O/N=C(\N)c2cccnc2)c1	-5.0%	-0.1%	x	-4.6%	5.8%	x
Clc1ccc(CSc2nnc(-c3ccc4c(c3)OCO4)o2)cc1	0.4%	-2.2%	-10.0%	2.6%	u	-1.5%
CN(C)c1nc(Nc2ccccc2)nc(N(C)C)n1	-5.6%	8.5%	-11.3%	3.8%	-11.9%	-1.6%
COc1ccccc1NC(=O)c1cc2cc3ccc(OC)c(Cl)c3nc2s1	x	x	x	x	-8.1%	x
Cc1c(/C=N/NC(=O)c2ccc3c(c2)OCO3)cnn1C	2.7%	1.5%	-2.8%	0.9%	u	-5.5%
CC(C)(C)C1CCc2c(sc(NC(=O)c3ccc(Cl)cc3)c2C(=O)NCc2ccco2)C1 (stereo not given)	x	x	-5.9%	x	0.8%	x
CCOC(=O)N1CCC(c2cc(=O)n3[nH]c(-c4ccccc4)cc3n2)CC1	2.3%	-1.0%	8.6%	0.3%	-2.6%	2.8%
SMILES	ELG1 genotox	Rab9 promoter act	SMN2 splice enh	NPC1 promoter act	FLuc counter	Luc counter
Cc1ccc(NC(=O)Nc2ccc3c(c2)nc(C)n3C)cc1	u	0.501µM*	x	1.41µM*	3.01µM*	0.0%
O=C(Nc1cccnc1)c1cc(-c2ccco2)on1	0.2%	0.4%	-3.4%	-0.4%	6.01µM*	-8.7%
COC(=O)c1cc2c(C)nn(-c3ccccc3)c2s1	12.8%	6.0%	15.4%	28.8%	-18.2%	0.5%
O=C(/C=C/c1ccco1)NCc1ccc2c(c1)OCO2	0.0%	-1.1%	12.0%	3.6%	u	0.5%
C=CCOC(=O)C(=O)/C=C/c1csc2ccccc12	u	0.9%	x	-0.8%	26.9µM*	x
COc1ccc(/C=C/C(=O)Nc2cccc(S(=O)(=O)NC3=NCCCCC3)c2)cc1	8.8%	26.9%	x	u	0.675µM*	x
CC(C)n1cnc2cc(NCc3ccco3)ccc21	20.5%	u	u	u	16.9µM*	-0.8%
O=C(Nc1cccc(F)c1)c1c(F)c(F)c(F)c(F)c1F	-21.9%	-0.5%	1.2%	-2.5%	2.5%	-1.2%
CN(C)/N=C/c1ccc(N2CCOCC2)cc1	4.2%	2.51µM*	u	u	16.9µM*	-19.3%
Cc1cc(NC(=O)c2cc(-c3ccc(OC(C)C)cc3)nc3ccccc23)no1	6.0%	19.2%	x	18.8%	3.01µM*	x
COc1c(C)cc(S(=O)(=O)N2CCOCC2)c(C)c1C	3.3%	5.9%	0.8%	-2.1%	-1.9%	4.7%
Cc1ccc(C(=O)NCCc2csc(-c3cccnc3)n2)cc1	u	u	u	19.7%	5.36µM*	-2.3%
COc1ccc(N2CCN(C(=O)c3nc(-c4ccc(Cl)cc4)n4c3CCCCC4)CC2)cc1	x	x	x	x	-2.6%	x
COc1ccc(-n2nc(C(=O)N3CCCCC3)c3c4ccccc4n(C)c3c2=O)cc1Cl	x	x	6.1%	x	-0.1%	x
O=C(c1cc(-c2ccc(Cl)cc2)on1)N1CCN(c2ccc(F)cc2)CC1	-1.4%	-1.0%	x	-0.2%	-1.6%	x
Cc1ccccc1/C=C/c1nc2ccccc2c(=O)[nH]1	10.3µM*	1.41µM*	x	u	2.13µM*	x
Cc1cc(C)c2c(n1)sc1c(=O)n(CC(=O)c3ccccc3)cnc12	u	u	x	u	10.7µM*	x
NNC(=O)c1ccc(COc2ccc3c(c2)CCC3)o1	3.3%	3.98µM*	15.8µM*	u	u	0.0%
CCN(CC)c1nn2c(=O)c(C(=O)NCc3cccc(OC)c3OC)cnc2s1	x	x	x	x	3.2%	x
